# Source: PubChem BioAssay (NCATS)
# Results filed as inconclusive are left out. Activity calls are given as the source filed them. The call rests on the fitted dose curve; in most records, active means well fitted cell-killing curve with a large enough effect; inconclusive means small, poorly fitted or top-dose-only effect, or effect the other way; inactive means no such curve, though single readings can be large or run the other way.
# Key:
# [1] = Quantitative High-Throughput drug screen in 47 multiple myeloma cell lines against the NCATS MIPE library collection: Delta47_JCRB cell viability assay (AID 1918925; further: nearly all actives have a fitted effect of over 45% in size; further: potency means the concentration at half of the fitted maximal effect); conditions: Delta47 myeloma viability, CellTiter-Glo ATP, 48 h; series mostly up to 45.8 µM
# Outline: (§1)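 Luminescent ATP measurement with CellTiter-Glo gives viability, scaled between DMSO-only wells (100%) and media-only wells (0%). Cells, 500 per well, faced library compounds for 48 hours at 37C.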
# [2] = Quantitative High-Throughput drug screen in 47 multiple myeloma cell lines against the NCATS MIPE library collection: AMO1_DSMZ cell viability assay (AID 1918927; further: nearly all actives have a fitted effect of over 30% in size; further: potency means the concentration at half of the fitted maximal effect); conditions: AMO1 myeloma cells viability, CellTiter-Glo ATP luminescence, 48 h; series mostly up to 45.8 µM
# Outline: as §1
# [3] = Quantitative High-Throughput drug screen in 47 multiple myeloma cell lines against the NCATS MIPE library collection: ARP1_JJKsccF8 cell viability assay (AID 1918928; further: nearly all actives have a fitted effect of over 40% in size; further: potency means the concentration at half of the fitted maximal effect); conditions: ARP1 myeloma cells viability, CellTiter-Glo ATP, 48 h; series mostly up to 45.8 µM
# Outline: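 Viability screen: myeloma cells (500/well) incubated 48 h at 37 °C, humidified 5% CO2, with pinned library compounds; CellTiter-Glo added, luminescence read; DMSO wells set 100%, medium-only wells 0%.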
# [4] = Quantitative High-Throughput drug screen in 47 multiple myeloma cell lines against the NCATS MIPE library collection: ARD_JJKsccE7 cell viability assay (AID 1918929; further: potency means the concentration at half of the fitted maximal effect); conditions: ARD myeloma cell line viability, CellTiter-Glo, 48 h; series mostly up to 45.8 µM
# Outline: as §1
# [5] = Quantitative High-Throughput drug screen in 47 multiple myeloma cell lines against the NCATS MIPE library collection: Karpas620_DSMZ cell viability assay (AID 1918959); conditions: Karpas620 myeloma viability, CellTiter-Glo ATP luminescence, 48 h; series mostly up to 45.8 µM; further: nearly all actives have a fitted effect of over 30% in size; further: potency means the concentration at half of the fitted maximal effect
# Outline: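 We plated 500 myeloma cells per well, pinned in MIPE 4.0 compounds, and incubated for 48 hours at 37C. ATP was then quantified with CellTiter-Glo, with DMSO and media-only wells defining 100% and 0%.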
# [6] = Quantitative High-Throughput drug screen in 47 multiple myeloma cell lines against the NCATS MIPE library collection: EJM_DSMZ cell viability assay (AID 1918926; further: nearly all actives have a fitted effect of over 30% in size); conditions: EJM myeloma cell viability, CellTiter-Glo ATP, 48 h; series mostly up to 45.8 µM
# Outline: as §1
Compound,Potency [1],Potency [2],Potency [3],Potency [4],Potency [5],Potency [6]
C=CCc1cccc(C=NNC(=O)CN2CCN(Cc3ccccc3)CC2)c1O,18.7 µM (active),5.26 µM (active),9.35 µM (active),9.35 µM (active),9.35 µM (active),–
CCCCCCCCCCCCCC(=O)N[C@H](CO)[C@H](O)c1ccc([N+](=O)[O-])cc1,18.7 µM (active),10.5 µM (active),–,20.9 µM (active),16.6 µM (active),–
Cc1ccc(S(=O)(=O)OCC(=O)Nc2ccc(C(=O)O)c(O)c2)cc1,16.6 µM (active),inactive,inactive,inactive,inactive,–
COC1CCC(C(=O)c2ccc3nc4c(cc3c2)CCCO4)CC1 (stereo not given),16.6 µM (active),18.7 µM (active),23.5 µM (active),–,16.6 µM (active),–
Oc1ccc(C=Cc2cc(O)cc(O)c2)cc1,–,inactive,13.2 µM (active),inactive,inactive,inactive
COc1cc(Cl)cn2c(-c3cccc(NC4CNC4)n3)cnc12,20.9 µM (active),5.26 µM (active),inactive,16.6 µM (active),–,–
N[C@@H](CC(=O)N1CCn2c(nnc2C(F)(F)F)C1)Cc1cc(F)c(F)cc1F,inactive,inactive,inactive,inactive,inactive,–
C[C@H]1COC2=C1C(=O)C(=O)c1c2ccc2c1CCCC2(C)C,14.8 µM (active),–,16.6 µM (active),inactive,–,–
CCc1cc(-c2n[nH]c(C)c2-c2ccc3c(c2)OCCO3)c(O)cc1O,7.43 µM (active),3.72 µM (active),2.96 µM (active),1.18 µM (active),14.8 µM (active),–
